# From PubChem BioAssay AID651673 (Broad Institute, 2012)
# Some of the results follow. Activity calls are given as the source filed them.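 How the source made its calls: active means signal drop giving an AC50 within twice the top valid tested concentration of each sample (actives reach about 35 µM in these data); inactive means activity opposite to expected, plus the rest.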
# Experiment: acridine orange displacement from DNA – biochemical, fluorescence polarization, cherry-pick, artefact control for RAD54 inhibitor project, dose response (AID 651673);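 further: polarization loss reports compound binding to salmon sperm DNA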
# Conditions: 20 min; series mostly up to 35 µM
structure (smiles),measurement,value
CN1CCN(c2cc(N3CCNCC3)ccc2[N+](=O)[O-])CC1,outcome,inactive
